ZTA counter: blocks Epstein-Barr virus ZTA, an EBNA-1 counter-screen; ZTA-DNA binding, fluorescence polarization; 0.15% of 320,000 active; inhibition, % at 11 µM; P03206; AID 2234; in the data active = inhibition above about 33%
Target sequence (P03206 whole entry, looked up): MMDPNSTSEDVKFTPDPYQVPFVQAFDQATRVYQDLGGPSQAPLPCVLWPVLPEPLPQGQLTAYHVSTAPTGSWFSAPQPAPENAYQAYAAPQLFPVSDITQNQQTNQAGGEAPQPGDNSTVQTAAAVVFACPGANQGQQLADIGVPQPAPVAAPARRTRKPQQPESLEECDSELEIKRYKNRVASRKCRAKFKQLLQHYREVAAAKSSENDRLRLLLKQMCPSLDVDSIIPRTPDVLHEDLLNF
NALP1 yeast inh: blocks the NALP1 inflammasome reconstituted in yeast. S. cerevisiae NALP1/ASC/caspase-1 growth, X-gal OD620, 72 h. 0.61% of 280,000 active. inhibition, % at 10 µM; in the data active = inhibition mostly above about 24%, no sharp cut-off; inactive = mostly below about 32%
EBNA-1 inhibitor: blocks EBNA-1 binding to DNA; 0.34% of 300,000 active; inhibition, % at 14.8 µM; EBNA-1 DNA binding, fluorescence polarization; AID 1950; in the data active = inhibition above about 28%
NLRP3 yeast inh: inhibitors of NALP3 inflammasome in yeast. Yeast reconstituted NLRP3/ASC/caspase-1, beta-gal luminescence, 24 h. inhibition, % at 10 µM. 0.39% of 330,000 active. AID 2825;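 active = inhibition of 50% or more; inactive = inhibition below 50%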;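 also: plate controls were induced DMSO wells for no effect and uninduced yeast grown without galactose for full effect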
PolyA inhibitor: inhibitors of polyadenylation in S. cerevisiae | 0.02% of 300,000 active | S. cerevisiae SKY197-pL101 polyadenylation reporter, beta-gal luminescence; efflux-impaired pdr1/pdr3 knockout yeast; score 100 = 6 SD above DMSO | activity score, % at 12 µM;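 active = lowest replicate activity score at least 50, where 100 means six control SD above control mean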;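 also: yeast exposed to compound for 9 h at 30 °C; higher score means more reporter readthrough which indicates perturbed polyadenylation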
dFosB act-1: enhances mouse delta FosB homodimer DNA binding. P13346. purified delta FosB, TAMRA-CDK5 oligo fluorescence polarization; percent of positive-control signal above neutral wells. activation, % at 25 µM. 0.99% of 340,000 active;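 active = mean activation above about 17%, with every replicate also reaching it, limit read from the data, passing the limit was not always enough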
Target sequence (P13346 whole entry, looked up): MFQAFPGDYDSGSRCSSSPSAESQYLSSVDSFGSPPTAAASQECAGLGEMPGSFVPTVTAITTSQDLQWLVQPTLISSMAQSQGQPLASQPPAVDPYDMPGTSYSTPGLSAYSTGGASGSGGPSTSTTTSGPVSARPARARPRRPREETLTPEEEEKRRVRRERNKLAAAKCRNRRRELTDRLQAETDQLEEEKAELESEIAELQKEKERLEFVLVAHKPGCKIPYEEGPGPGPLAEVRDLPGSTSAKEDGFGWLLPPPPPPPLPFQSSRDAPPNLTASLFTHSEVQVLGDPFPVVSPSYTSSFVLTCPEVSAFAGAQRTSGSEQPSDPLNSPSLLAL
dFosB act-2: delta FosB (mouse) homodimer activation. shares compounds with dFosB act-1. purified delta FosB, TAMRA-CDK5 oligo fluorescence polarization; normalised: neutral wells 0, positive control 100. activation, % at 24.9 µM. 2,400 tested, under 10 active;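 active = highest replicate activation at or above 34% and every replicate reaching that threshold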;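 also: higher polarization means more probe DNA bound by delta FosB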
Starred values were filed as active, the others as inactive; x = not tested or not shown. Most compounds without a hit are left out; they make up all but 2.2% or so of the library.

SMILES	ZTA counter	NALP1 yeast inh	EBNA-1 inhibitor	NLRP3 yeast inh	PolyA inhibitor	dFosB act-1	dFosB act-2
O=C(CSCc1ccc(Cl)cc1)N/N=C/c1c(Cl)cccc1Cl	-8	20	8	x	-4	27*	1
CN(C)CCCN(C(=O)CCc1ccccc1)c1nc2ccc(F)cc2s1	-3	26	1	32	2	-19	x
CC(=O)Nc1ccc(NC(=O)CSc2nnc(NC(=O)C3CC3)s2)cc1	-2	-3	4	14	-17	28*	-1
O=C(CN1CCN(Cc2ccccc2)CC1)Nc1cccc(S(=O)(=O)N2CCCCCC2)c1	5	18	4	12	12	-13	x
O=C(CSc1nc2c([nH]c3ccccc32)c(=O)n1-c1ccccc1)N1CCOCC1	-10	x	18	18	5	-3	x
COc1ccc(OC)c(NC(=O)CS(=O)(=O)Cc2ccccc2)c1	x	39	x	9	-7	4	x
CCc1cccc(OCC2Cn3c(nc4c3c(=O)[nH]c(=O)n4C)O2)c1 (configuration not stated)	-10	5	3	9	10	20*	3
O=c1[nH]c(/C=C/c2ccc(OC(F)F)cc2)nc2c1cnn2-c1ccccc1	-6	3	6	7	9	65*	1
NS(=O)(=O)c1ccc(CCNC(=O)c2cc(-c3ccc(Br)cc3)nc3ccccc23)cc1	-3	3	5	5	4	79*	0
CC(=O)Nc1ccc(/C=N/NC(=O)CNC(=O)c2ccccc2)cc1	-4	14	-5	17	-7	21*	2
CCC(=O)Nc1nnc(SCC(=O)NCc2ccc3c(c2)OCO3)s1	-1	12	-8	12	2	23*	-1
COc1ccc(CC(=O)Nc2ccc(NC(=O)c3ccccc3F)cc2)cc1	-6	4	-8	8	-10	20*	-1
Cc1ccc(CNC(=O)c2nnn(CC(=O)Nc3cc(C)cc(C)c3)c2N)cc1	5	17	0	9	-3	88*	-7
COc1ccc(CNC(=O)CSc2nnc3c(n2)[nH]c2ccc(OC)cc23)cc1	4	13	8	3	19	40*	-2
Cc1ccc2nc(SCC(=O)N3CCC(Cc4ccccc4)CC3)nc(=O)n2c1	-15	x	-12	17	2	-11	x
COc1cc(/C=N/NC(=O)c2cccnc2)ccc1OCC(=O)Nc1ccccc1Cl	-1	8	-3	8	-7	116*	0
CN(NC(=O)c1ccc(Cl)cc1)c1nc(-c2ccccc2)nnc1C(F)(F)F	-9	-3	-3	33	-7	32*	6
CCCCCc1cc(=O)oc2c(C(CCN3CCCC(C)C3)c3cc(OC)c(OC)c(OC)c3)c(OC)cc(OC)c12 (configuration not stated)	-4	4	10	23	-7	19*	-2
Cc1ccc(C2=N/C(=C/N3CCOCC3)C(=O)O2)cc1	0	12	4	12	11	-7	x
O=C(NCc1ccc2c(c1)OCO2)C1CCN(c2nccc(C(F)(F)F)n2)CC1	4	-4	-1	7	-2	18*	-14
Cc1ccc2nc(NCC(N)=O)nc(-c3ccccc3)c2c1	-5	26	-10	12	17	x	x
O=C(Nc1ccc2oc(-c3ccncc3)nc2c1)c1ccc(F)cc1	14	0	5	9	-9	36*	3
CCC(=O)NC(=S)Nc1ccc2oc(-c3ccc(OC)cc3)nc2c1	-1	16	12	-18	-8	40*	2
O=C(NC1CCCCCC1)c1c(O)nc2sccn2c1=O	-2	x	9	45	4	-6	x
CCOc1ccc(N=C(C)C2=C(O)c3ccccc3C2=O)cc1	-7	x	2	39	11	2	x
SMILES	ZTA counter	NALP1 yeast inh	EBNA-1 inhibitor	NLRP3 yeast inh	PolyA inhibitor	dFosB act-1	dFosB act-2
Cc1ccc(NC(=O)Nc2ccon2)cc1Cl	7	6	6	10	12	9	x
CCN(CC)CCNC(=S)Nc1ccc2nc(N3CCCC3)cc(C)c2c1	-20	2	-12	4	-1	32*	1
COc1ccc(CCn2c(=N)c(C(=O)NCCN3CCOCC3)cc3c(=O)n4ccccc4nc32)cc1OC	16	1	12	3	16	-1	x
O=C(Nc1ccc2oc(-c3ccncc3)nc2c1)c1ccc2c(c1)OCCO2	21	x	1	2	-6	46*	0
CN(C(=O)COC(=O)c1ccc(=O)n(Cc2ccccc2)n1)C1CCCCC1	21	x	x	9	x	0	x
O=C(CN(c1ccccc1Cl)S(=O)(=O)c1ccccc1)NCc1ccccc1	x	-23	x	13	-11	-5	x
COc1ccc(NC(=O)c2cc(S(=O)(=O)N3CCS(=O)(=O)CC3)ccc2Cl)cc1	-4	0	-5	29	-12	52*	2
Cc1nc2c(-c3ccccc3)c(C)nn2c(SCC(N)=O)c1Cc1ccccc1	-10	x	-5	4	-10	x	x
Cn1c2ccccc2c2cnn(CC(=O)Nc3ccc(Cl)cc3)c(=O)c21	-2	x	7	0	13	26*	-1
O=C(CN1C(=O)c2ccccc2C1=O)Nc1ccccc1	10	5	-4	13	4	24*	-1
Clc1cc(Cl)cc(Nc2ncnc(-n3cccc3)n2)c1	-2	-4	-2	25	2	30*	-1
CCn1cc(/C=N/NC(=O)COc2cccc3cccnc23)c2ccccc21	7	28	-2	x	5	-5	x
CCN(CC(=O)Nc1c(F)cccc1F)C(=O)COc1cccc2c1OC(C)(C)C2	-7	x	7	14	14	-5	x
O=C(Cc1cccc2ccccc12)NNC(=O)Nc1cccc(Cl)c1	10	-6	3	3	21	31*	1
COc1cccc(CNC(=O)C(=O)NCC2OCCCN2S(=O)(=O)c2cc(C)ccc2C)c1 (configuration not stated)	0	7	1	-7	-5	-8	x
O=C(COC(=O)/C=C/c1cccc(C(F)(F)F)c1)NC(=O)NCc1ccccc1	x	x	x	8	x	24*	2
Cc1ccc(/C=N\NC(=O)c2ccc(Cn3cc(Br)c([N+](=O)[O-])n3)o2)o1	-24	7	5	-4	17	27*	-8
COc1cccc(C(=O)Nc2nnc(-c3ccc(OC)cc3OC)s2)c1	6	7	8	14	-7	39*	7

Assay outcomes: PubChem BioAssay, several laboratories
